# This excerpt belongs to a sample that is enriched for hits.
# Pf Dd2 growth: qHTS Primary assay for Inhibitors of Plasmodium falciparum Dd2 growth in vitro. P. falciparum Dd2 growth, SYBR Green, 72 h. Potency, µM (top dose mostly 28.9 µM), without a hit: top-dose activity, negative = inhibition, hits mostly inhibitors. 120,000 compounds, 4.3% hits. AID 1347417, 2020; active means well fitted inhibition curve with a large enough effect;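 further: plate controls were DMSO vehicle for no effect and reference drug for full effect; nearly all actives have a fitted effect of over 65% in size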
#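 Readout: SYBR Green fluorescence, 485 nm excitation, 535 nm emission, after ~16 h lysis at 37C. Before that, Dd2-infected red cells (2.5% hematocrit) grew 72 h with compound, 29 uM top final concentration.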
# Numbers without * were called inactive; i = inactive; [ ] = remark or other dose. Potency means the concentration at half of the fitted maximal effect.
SMILES,Pf Dd2 growth
c1coc(-c2nnc([C@H]3CCN(Cc4c[nH]c5ccccc45)C3)o2)c1,i
COc1cccc(CN2CCOc3ccc(C(=O)NCc4ccc(C)cc4)cc3C2)c1,i
Cc1cccc(CC(=O)N2CCCC(c3nnnn3C)C2)c1 (configuration not stated),26.3%
O=C(NC1CCCN(c2cc(-c3ccc(Cl)cc3)[nH]n2)C1)c1ccc2c(c1)OCO2 (configuration not stated),i
OCC1(CN2CCCC2)CCN(Cc2cnn(-c3ccccc3)c2)CC1,i
Cc1ccc(-n2cc(CN(C)C(C)C(=O)N(C)C)c(-c3cccc(C)c3)n2)cc1 (configuration not stated),3.98µM*
CCOc1ccc(-c2cc3nc(C4CCN(C(=O)OC(C)(C)C)CC4)c(C(=O)Nc4ccc(C)cc4C)cn3n2)cc1,8.91µM*
CCc1noc(C)c1C(=O)N1CCC(c2[nH]ncc2-c2ccccc2C)CC1,-29.1%
O=C(NCc1cccnc1)c1cc(-c2cnccc2Cl)c2cccn2n1,-11.3%
O=C1N(Cc2ccccc2)c2ccccc2C12CCN([S+](=O)([O-])c1ccccc1)C2 (configuration not stated),i
Cc1[nH]cnc1CN1CCNc2cc(-c3ccccc3)ncc2C1,i
O=C(Nc1ccccc1)N1C[C@@H](F)[C@@H](OCc2nc3ccccc3o2)C1,i
COC[C@H]1CCCN1C(=O)C[C@@H]1O[C@H](CNC(=O)Nc2ccccc2)[C@@H](O)[C@H]1O,13.1%[44.1 µM]
O=C(c1ccc2nccn2c1)N1CCN(c2cnccn2)CC1,-7.5%
Cc1nnc([C@H]2CCN(Cc3ccco3)C2)o1,7.2%[44.1 µM]
COc1ccc(CC(=O)N2[C@@H]3CC[C@H]2CC(NC(=O)c2ccc(F)cc2)C3)cc1OC (some centres not stated),i
Cc1ccc(NC(=O)C(=O)NCC(c2cccnc2)N2CCN(Cc3ccccc3)CC2)cc1Cl (configuration not stated),3.55µM*
CC(C)(C)C(=O)N1CCCC(c2nn(-c3ccccc3)c(=O)[nH]2)C1 (configuration not stated),i
COC(=O)[C@@H]1Cc2c([nH]c3ccccc23)[C@H]2C[C@@H](N3CCOCC3)C[C@@H](c3ccc(F)cc3)N21,-13.9%
O=C1CCCCC(Cc2ccccc2)(C(=O)O)N1 (configuration not stated),3.8%
O=C(c1[nH]nc2c1COc1ccccc1-2)N1CC(c2noc(COc3ccc(F)cc3)n2)C1,i
O=C(Nc1ccccc1)N[C@H]1C[C@H]2C(=O)NC[C@@H](CCC(=O)N3CCc4ccccc43)N2C1,-10.3%
Cc1cccc(Nc2nnc(-c3ccc(C)c(S(=O)(=O)N4CCN(C)CC4)c3)c3ccccc23)c1,10µM*
Cc1nc2c(c(NCCc3nc(C)c(Cl)s3)n1)CCNCC2,-9.9%
Cc1noc([C@@H](C)NS(C)(=O)=O)c1C(=O)O,-2.4%[44.1 µM]
SMILES,Pf Dd2 growth
COc1ccc(-c2cc(-c3cccc(OC)c3OC)cn3cncc23)cc1,1µM*
Cc1ccccc1C(=O)N1CCC(c2n[nH]c(=O)n2Cc2ccc(F)cc2)CC1,-24.0%
COc1cccc(CN2CCCC(Cc3ncc(C)n3Cc3ccccc3)C2)c1 (configuration not stated),-22.7%
C=CCCC(CN1CCSCC1)Oc1ncc(CC)cn1 (configuration not stated),-14.1%
CCOC(=O)c1c(NC(=O)c2ccc(OC)c(OC)c2)sc2c1CCCCC2,2.2%
CC(=O)N(C1CC1)C1CCOC2(CCN(C(=O)Nc3ccccc3F)CC2)C1 (configuration not stated),i
Cc1nc2cc(C(=O)NC3CCCCCC3)ccc2n1-c1ccc(Br)cc1,18.4%
CCCS(=O)(=O)NCCc1ncc(C)n1CCOC,-6.5%
O=C1N(Cc2ccccc2)CCOC12CCN(Cc1cc(F)ccc1F)CC2,i
COc1cc(CNCCOc2cccnc2)ccc1OCC(O)CN1CCSCC1 (configuration not stated),i
CN(C)c1cc(N2CCCC(N)C2)ncn1 (configuration not stated),-5.3%[5.79 µM]
O=C(NCC1CCCO1)N1CCc2c(nc3cc(-c4ccccc4Cl)[nH]n3c2=O)C1 (configuration not stated),i
O=C(c1ccccc1)N1CCC(n2cc(-c3nc(-c4ccccc4)no3)nn2)C1 (configuration not stated),-0.2%
CN(Cc1cccc(C(F)(F)F)c1)C(=O)c1ccccc1,i
Cn1cnc(S(=O)(=O)N2CCCN(C(=O)c3ccncc3)CCNC(=O)CC2c2ccccc2)c1 (configuration not stated),-0.6%
O=C(c1cccc(F)c1)N1CCC(Cc2nc(-c3ccccc3)no2)CC1,-21.0%
Cc1cccc(-c2nocc2CCC(=O)NCc2ccccc2F)c1,-20.3%
CCCCNc1ccc2nncn2n1,24.7%
O=C1CCN(C(=O)NCCc2ccccc2)CCCCCCN1,-3.1%
C=CCNC(=O)N[C@H]1CCN2C(=O)c3ccc(Cl)cc3NC(=O)[C@@H]2C1,25.9%[44.1 µM]
CCCc1noc(-c2cccn3c(CNC(=O)c4ccc(C)cc4)nnc23)n1,12.6µM*
c1ccc(O[C@H]2COCCN(Cc3cccc4c3OCO4)C2)cc1,-10.9%[44.1 µM]
COC1CCC12CCN(C(=O)COc1ccccc1)CC2 (configuration not stated),i
CCOC(=O)c1c(C)oc2nc(C)nc(N3CCN(c4cc(Cl)ccc4C)CC3)c12,8.91µM*
COc1ccc(CN2CCNc3cc(-c4ccnc(C)c4)ncc3C2)cc1O,-4.2%[44.1 µM]
SMILES,Pf Dd2 growth
Cc1ccc(NC2CCCN(C(=O)c3ccc(F)c(F)c3)C2)cc1C (configuration not stated),-8.2%
O=c1c(S(=O)(=O)c2cccc(Cl)c2)cn(Cc2ccccc2)c2cc(N3CCCCC3)c(F)cc12,i
CC(=O)N1CCN(C[C@@H]2C=C(C)[C@H](Cc3nnc(-c4ccncc4)o3)C[C@H]2C(C)C)CC1,11.2µM*
Cc1ccccc1CN1C[C@@H]2C(=O)N(CCc3ccccc3)C(=O)[C@@H]2C1,-12.1%
O=C(c1ccoc1)N1CCCN(C2CCC3(CCNCC3)CC2)CC1,14.4%
c1ccc(O[C@H]2COCCN(c3nc4ccccc4s3)C2)cc1,-4.2%[44.1 µM]
O=C1NC2(CCN(Cc3cccnc3)CC2)COc2ccccc21,-13.3%[44.1 µM]
COc1cccc(CNC(=O)c2ccc3c(c2)N(Cc2ccc(F)cc2Cl)C(=O)c2ccccc2S3)c1,11.2µM*
CC(=O)N1CCC(C(=O)NCCc2ncc(C)n2C2CCC2)CC1,3.3%
CN(C)C(=O)c1n[nH]c2c1CN(C(=O)c1ccccc1C(F)(F)F)CC2,-3.9%
Cc1cccc(C(=O)N2C(C(=O)NCC3CCCO3)COC23CCN(C(=O)C(C)(C)C)CC3)c1 (configuration not stated),4.8%

# Source: PubChem BioAssay (National Center for Advancing Translational Sciences (NCATS))
